# This is part of a sample that, as a whole, favours compounds with a hit. Of some 83,000 tested, about 20% had one in any assay.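 The endpoint reported here, percent growth, reads 100 for growth as untreated, 0 for no net growth and -100 for all cells dead.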 Values without a mark were called inactive. Activity calls are given as the source filed them. How the source made its calls: active means growth percent below 10; inactive means the rest.
# What was measured:
# Assay in all cases: NCI-60 one-dose screen, 48 h (100 = growth as untreated, 0 = no growth, -100 = all killed)
# Conditions in all cases: 10 µM unless noted
# SK-MEL-2 melanoma = test system: SK-MEL-2 melanoma
# SN12C renal = test system: SN12C renal
# UO-31 renal = test system: UO-31 renal
# TK-10 renal = test system: TK-10 renal
# ACHN renal = test system: ACHN renal
# CAKI-1 renal = test system: CAKI-1 renal
# A498 renal = test system: A498 renal
# CCRF-CEM leukemia = test system: CCRF-CEM leukemia
# MOLT-4 leukemia = test system: MOLT-4 leukemia
# SR leukemia = test system: SR leukemia
# RPMI-8226 leukemia = test system: RPMI-8226 leukemia
# OVCAR-8 ovarian = test system: OVCAR-8 ovarian
# OVCAR-5 ovarian = test system: OVCAR-5 ovarian
# OVCAR-4 ovarian = test system: OVCAR-4 ovarian
# SK-OV-3 ovarian = test system: SK-OV-3 ovarian
# IGROV1 ovarian = test system: IGROV1 ovarian
# OVCAR-3 ovarian = test system: OVCAR-3 ovarian
# HS 578T breast = test system: HS 578T breast
# NCI/ADR-RES ovarian = test system: NCI/ADR-RES ovarian
Compound,growth (SK-MEL-2 melanoma),growth (SN12C renal),growth (UO-31 renal),growth (TK-10 renal),growth (ACHN renal),growth (CAKI-1 renal),growth (A498 renal),growth (CCRF-CEM leukemia),growth (MOLT-4 leukemia),growth (SR leukemia),growth (RPMI-8226 leukemia),growth (OVCAR-8 ovarian),growth (OVCAR-5 ovarian),growth (OVCAR-4 ovarian),growth (SK-OV-3 ovarian),growth (IGROV1 ovarian),growth (OVCAR-3 ovarian),growth (HS 578T breast),growth (NCI/ADR-RES ovarian)
CCCC(CC)(C(=O)Nc1ccc2nc(C)cc(N)c2c1)C(=O)Nc1ccc2nc(C)cc(N)c2c1,108%,105%,90.1%,96.5%,105%,91.9%,104%,99.9%,98.8%,96.1%,100%,103%,85.1%,83.8%,93.1%,111%,108%,106%,109%
COc1cccc(/C=C/C(=O)c2cc3c(N)c(C(=O)Nc4cccc5ccccc45)sc3nc2C)c1,24.2%,-27.9% (active),16.9%,32%,35%,17.2%,4.07% (active),7.04% (active),16.8%,12.5%,-18.9% (active),3.72% (active),15.8%,56.8%,56.2%,-3.98% (active),-17% (active),15%,4.18% (active)
COc1cccc(/C=N/NC(=O)c2ccccc2N2CCCC2)c1O,-7.25% (active),78.8%,30.4%,74.9%,31.1%,0.778% (active),67.1%,-14% (active),30.7%,77.4%,-1.83% (active),54.9%,57.9%,18%,63.6%,-24.3% (active),-4.45% (active),87.3%,13.6%
COc1cnc2c(c1)C(=O)c1c-2n(CCCCl)c(=O)c2ccncc12,102%,70.4%,,87.3%,,35.7%,73.2%,34.6%,26.2%,17.1%,41.9%,66.2%,116%,66.2%,89.3%,55.5%,2.98% (active),84.3%,59%
CC(=O)OC[C@]12CC[C@@H]([C@@H](C)c3nnc(-c4ccncc4)o3)[C@@H]1[C@H]1CC[C@@H]3[C@@]4(C)CC[C@H](OC(C)=O)C(C)(C)[C@@H]4CC[C@@]3(C)[C@]1(C)CC2,82.3%,87.1%,69%,94.7%,80.8%,64.4%,97.4%,68.4%,57.2%,53.2%,47.4%,90.4%,109%,72.3%,90.7%,100%,80.9%,92.1%,90.6%
Clc1ccc(-c2cc(-c3ccccc3)nc(NCCNc3ccnc4cc(Cl)ccc34)n2)cc1,78.8%,-48% (active),36.4%,106%,10.1%,5.52% (active),53.3%,-2.14% (active),-1.52% (active),29.2%,-25.3% (active),-55.9% (active),48.9%,-69.4% (active),100%,,-90.6% (active),-17.5% (active),-63.4% (active)
C=C1C(=O)O[C@H]2[C@H]1CC/C(COC(=O)c1ccc(C(=O)O)s1)=C\CC[C@@]1(C)O[C@@H]21,49.5%,-8.57% (active),29%,13.1%,17.4%,8.39% (active),104%,-28.7% (active),-7% (active),-12.8% (active),-25.9% (active),17.9%,48.6%,35.2%,96.6%,-26.8% (active),0.215% (active),37.6%,42%
N#Cc1cccc(C2C3=C(COC3=O)N(CCO)c3cc4c(cc32)CCC4)c1 (centres undefined),24.5%,34.3%,39%,54.2%,26%,34.7%,-6.54% (active),7.42% (active),13.5%,14.8%,19.3%,5.25% (active),43.5%,56.4%,32.1%,22.5%,-10.5% (active),28.2%,2.04% (active)
N#Cc1ccc(O)c(C2=NCC(Cc3ccccc3)O2)c1 (centres undefined),38.8%,51.9%,22%,51.4%,38.6%,12.9%,84.9%,33.6%,46.6%,60.8%,55.3%,37%,79.7%,22.3%,50.9%,,16.1%,90.7%,0.317% (active)
Cc1cn(-c2cc(NC(=O)c3cncc(C#Cc4c(N)ncc5ccc(F)cc45)c3)cc(C(F)(F)F)c2)cn1,11.4%,54.5%,27.4%,84.3%,60.6%,72.1%,84%,39.6%,35.6%,51.4%,55.1%,65.2%,46.2%,79.6%,87.6%,32.9%,84.5%,54.6%,79.1%
COc1ccc(/C=C/C(=O)c2ccc(NC(=O)CSc3nc4c([nH]3)c(=O)n(C)c(=O)n4C)cc2)cc1OC,110%,85.3%,90.8%,97.9%,94.4%,84.7%,71.7%,66%,72.4%,36.6%,85.9%,89.7%,83.9%,72.6%,102%,71.3%,70%,81.3%,96.1%
Cc1cccc[n+]1C1c2ccccc2-c2ccccc21,90.2%,94.2%,90.7%,89.5%,107%,100%,82.9%,78.5%,98.3%,102%,70.7%,96.6%,99%,97.8%,73.3%,92.2%,98.5%,101%,111%
CCN1CCN(CC(=O)Nc2ccc(-c3cn4c(n3)sc3cc(Oc5ccnc(C(=O)NC)c5)ccc34)cc2)CC1,42.5%,85.9%,60.1%,89.5%,73.2%,67.4%,81.8%,44.9%,60.6%,-16.9% (active),59.2%,92.4%,91.2%,87.5%,44.8%,84.8%,88.8%,94%,89%
C/C=C(/C)n1cnc2c(Nc3ccccn3)nc(Cl)nc21,97.1%,94.1%,80.8%,114%,99.9%,94.2%,111%,104%,100%,105%,98.2%,100%,98.4%,105%,111%,103%,111%,97.8%,108%
FC(F)(F)Oc1cccc(-c2cnc3ccc(-c4ccncc4)nn23)c1,-21.7% (active),13.2%,0.42% (active),17.3%,,7.75% (active),23%,4.57% (active),4.08% (active),4.36% (active),15.9%,14.3%,16.5%,47%,-19.3% (active),12.1%,8.85% (active),23.4%,11.6%
CC(C)(C)n1cc(-c2ccnc(NCCCNS(=O)(=O)c3ccc(C(F)(F)F)cc3)c2)c(-c2cccc(F)c2)n1,93.6%,82.8%,78%,108%,85.7%,90.3%,92.5%,73.8%,65.3%,25.2%,55.9%,83.1%,85.4%,99.7%,94.2%,84.1%,95%,95%,76.5%

# Source: PubChem BioAssay (NCI)
